The record followed here is PubChem BioAssay (NCI).

This is part of a sample that, as a whole, favours compounds with a hit. Of some 83,000 tested, about 20% had one in any assay.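 48-hour exposure, single concentration, 96-well plates; percent growth endpoint where 0 means no net growth. Active: below 10.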 Unmarked numbers belong to inactive results. Active and inactive are the calls of the source.

The test system of this assay is HL-60(TB) leukemia. Nature of the assay: NCI-60 one-dose screen, 48 h (100 = growth as untreated, 0 = no growth, -100 = all killed). The following applies: 10 µM unless noted.
On to `CC(=O)Nc1nc(C)c(C(=O)N/N=C/c2cccn2C)s1`, for which the growth was 112%. `O/N=C1\c2ccccc2-c2ccc(Br)cc21`: the growth is 109%.

`Nc1ccc(C2=Nc3cccc4cccc(c34)S2)cc1`: the growth was 76.7%.

Turning to `CCOC(=O)c1cc(C(=O)c2cc(OC)cc(OC)c2)n2ncccc12`, the growth is -21.7% (active). Consider `COc1ccc(-c2nnc(SCC(=O)Nc3ccc(C(=O)/C=C/c4ccc(Cl)cc4)cc3)o2)cc1OC`, for which the growth was 93.1%.

Turning to `C=CCN1C(=O)[C@]2(SC1=S)[C@H](c1cccc(Cl)c1)CN(C)[C@]21C(=O)NC2C=CC(Cl)=C[C@H]21` (stereo not given in full), the growth was -39.8% (active). Regarding `O=c1oc2ccc(Br)cc2c(=O)n1-c1ccc(F)cc1F`, the growth is -1.95% (active).

For the compound `BrC(Br)(Br)c1cnc2ccccc2n1`, the growth was -38.1% (active). The figure for `O=C(Nc1ccc(Br)cc1F)c1cc(Br)ccc1O` is -23.7% (active); for `CCCCSCC(=O)c1ccccc1` it is 63.4%.

With `COc1ccc(-c2n[nH]nc2-c2cc3ccccc3s2)cc1O`, the growth is 2.49% (active). Turning to `CCOc1cc(/C=C/C(=O)C(C(=O)/C=C/c2ccc(OC(=O)CNc3nc4ccccc4[nH]3)c(OCC)c2)C(=O)CNc2nc3ccccc3[nH]2)ccc1OC(=O)CNc1nc2ccccc2[nH]1`, the growth was -44.4% (active). Then `COc1ccc(Sc2[nH]c(C=O)c3ccccc23)cc1`, with 14.7%.

For the compound `O=C1/C(=C/c2ccc(Cl)cc2)CN(C(=O)CCN2CCC(=NO)CC2)C/C1=C\c1ccc(Cl)cc1`, the growth is -13% (active). As to `NC1CCC(Nc2nc(NCc3ccc(-c4ccco4)nc3)c3ncn(C4CCCC4)c3n2)CC1` (stereo not given), the growth is -33.3% (active). As to `CCCC(=O)OCC1OC(n2cnc3c(=S)nc[nH]c32)C(OC(=O)CCC)C1OC(=O)CCC` (stereo not given), the growth is 32.1%. As to `c1ccc(N2CCN(c3nncc4ccccc34)CC2)nc1`, the growth was 96.6%. In the case of `CCCCC1=C(P(=O)(O)O)N[C@H](C(=O)O)CS1`, the growth was 103%. Turning to `O=[N+]([O-])c1cccc(SSc2cccc([N+](=O)[O-])c2)c1`, the growth is 93.6%. On to `CC(C)(C)c1ccc(C(=O)Nc2sc3c(c2C#N)CCC(=O)C3)cc1`, for which the growth is -1.94% (active). For `COC(=O)[C@@]1(C)CC[C@]2(C)CC[C@]3(C)C4=CC=C5C(=CC(=O)C(O)=C5C)[C@]4(C)[C@@H](O)C[C@@]3(C)[C@@H]2C1`, the growth is 49.6%. Then `COc1cc(C2C3=C(COC3=O)N(CCO)c3cc4c(cc32)OCO4)cc(OC)c1O` (stereo not given), with 4.08% (active). With `c1ccc(Nc2cc(-c3cccnc3)[nH]n2)cc1`, the growth was 89.3%.

With `O=C1CCCCN1CCCCC#Cc1cccc(C#Cc2cccnc2)c1`, the growth was -23.2% (active).

As to `CNC(=O)c1c(C)oc2cc(Oc3ncnc4cc(OC)c(OC)cc34)ccc12`, the growth was 117%. Then `COc1ccc(C(=O)c2sc3nc4c(c(-c5cccnc5)c3c2N)CCCC4)cc1OC`, with 86.6%; and `CCOC(=O)c1c(NS(=O)(=O)c2ccc(C)cc2)sc2c1CCC1(C2)OCCO1`, with 88.5%. With `CC/C=C\C[C@@H]1C/C=C2/C(=O)C=C[C@H]2C/C=C\CCCC(=O)O1`, the growth is -26% (active). In the case of `O=c1cc(Cl)[nH]c(=O)[nH]1`, the growth is 91.7%. Then `O=C1C[C@H](N2C(=O)c3ccccc3S2(=O)=O)C2CO[C@@H]1O2`, with 106%; and `CCCCn1c(=O)c(-c2cc(-c3ccc(Cl)cc3)nc(-c3ccc(Cl)cc3)c2)cc2cc(Cl)ccc21`, with 100%. On to `COc1ccc(/C=C(\C#N)n2nnc3ccccc32)cc1`, for which the growth is -13% (active). Then `Cc1nc2ccccc2n1CC1NC(=O)NC1=O` (stereo not given), with 95.1%; and `CCN(CC)CCN1CNC(=S)NC1`, with 78.8%; and `CCCCC[C@H]1C/C=C2/C(=O)C(Cl)=C[C@@H]2C/C=C\CCCC(=O)O1`, with -9.03% (active).

With `C=CCC(=O)N[C@H](/C=C/C(=O)O)Cc1ccc(-c2cc(Cl)cc(Cl)c2)cc1`, the growth is 101%. Turning to `O=C(Nn1c(NCC(=O)N2c3ccccc3Sc3ccccc32)nnc1-c1ccc(O)cc1)c1ccccc1`, the growth was 98.6%. As to `COc1ncc(-c2ccc3nccc(C#CCN4CCN(S(C)(=O)=O)CC4)c3c2)cc1NS(=O)(=O)c1ccc(F)cc1F`, the growth was -18.6% (active). Turning to `Cc1nc(S(=O)(=O)c2ccccc2)c(S(=O)(=O)Cc2ccc([N+](=O)[O-])cc2)o1`, the growth was 89.9%. Take `Nc1ccc(Cl)c(S(=O)(=O)O)c1`: the growth is 90.5%.
